Data taken from PubChem BioAssay (Tox21).
Inconclusive results are not listed. Entries that show only a call come without a potency. The source made the active and inactive calls. Calls come from the whole dose curve.

Tests used:
[1] = biological target: Acetylcholinesterase (Homo sapiens) (UniProt P22303); assay: Acetylcholinesterase (AChE) small molecule antagonists: colormetric cell-based qHTS assay (AID 1347395); note: nearly all actives have a fitted effect of over 30% in size
Procedure, shortened: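 SH-SY5Y cells; cpd 30 min 37 C; + DTNB/acetylthiocholine, 90 min 37 C; colorimetric thiocholine read; qHTS.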

[2] = biological target: Acetylcholinesterase (Homo sapiens) (UniProt P22303); assay: Acetylcholinesterase (AChE) small molecule antagonists: enzyme-based qHTS assay (AID 1347397); settings: Potency: AChE enzyme activity inhibition; outcome: AChE enzyme activity inhibition; note: nearly all actives have a fitted effect of over 55% in size
Procedure, shortened: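 Compound or DMSO vehicle was pin-transferred onto recombinant human AChE (50 mU/mL as dispensed) and left 30 min at room temperature. Acetylthiocholine with DTNB then started the reaction, read colorimetrically 10 min later.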

[3] = biological target: Acetylcholinesterase (Homo sapiens) (UniProt P22303); assay: Acetylcholinesterase (AChE) small molecule antagonists: fluorescence cell-based qHTS assay (AID 1347398); settings: Potency: AChE activity; outcome: AChE activity; note: nearly all actives have a fitted effect of over 50% in size
Procedure, shortened: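 Using neuroblastoma SH-SY5Y cells as the enzyme source, test chemicals are preincubated 30 min at 37 C; AChE-driven acetylthiocholine cleavage is then quantified by thiocholine-dependent Thiolite Green fluorescence after 40 min at room temperature.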

[4] = biological target: Acetylcholinesterase (Homo sapiens) (UniProt P22303); assay: Acetylcholinesterase (AChE) small molecule antagonists: enzyme-based qHTS assay with human liver microsomes (AID 1347399); settings: Potency: qHTS inhibition; outcome: qHTS inhibition; note: nearly all actives have a fitted effect of over 60% in size
Procedure, shortened: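 Recombinant human AChE (50 mU/mL in the enzyme mix) and human liver microsomes (0.25 mg/mL final) were preincubated with compound and NADPH (0.25 mg/mL final) for 30 min at 37 C. Acetylthiocholine/DTNB was then added; thiocholine was read colorimetrically after 10 min at room temperature.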

Sequence of Acetylcholinesterase (Homo sapiens) (P22303 whole entry, looked up): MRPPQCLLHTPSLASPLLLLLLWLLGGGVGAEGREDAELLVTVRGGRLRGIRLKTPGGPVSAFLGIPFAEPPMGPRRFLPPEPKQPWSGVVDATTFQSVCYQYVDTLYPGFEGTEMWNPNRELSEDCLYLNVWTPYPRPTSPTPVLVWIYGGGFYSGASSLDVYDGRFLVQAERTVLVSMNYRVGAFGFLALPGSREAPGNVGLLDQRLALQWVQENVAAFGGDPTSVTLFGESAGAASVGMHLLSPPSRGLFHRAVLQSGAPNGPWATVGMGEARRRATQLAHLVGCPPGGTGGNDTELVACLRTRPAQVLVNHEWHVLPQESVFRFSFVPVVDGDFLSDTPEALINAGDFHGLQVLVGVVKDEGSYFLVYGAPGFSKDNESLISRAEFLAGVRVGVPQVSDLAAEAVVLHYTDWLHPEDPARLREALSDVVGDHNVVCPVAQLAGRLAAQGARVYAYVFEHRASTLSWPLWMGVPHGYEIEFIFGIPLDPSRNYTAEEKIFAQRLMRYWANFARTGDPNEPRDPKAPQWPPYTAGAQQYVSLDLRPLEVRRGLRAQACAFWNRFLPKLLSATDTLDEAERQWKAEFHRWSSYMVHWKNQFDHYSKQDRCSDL

| SMILES | Potency [1] | Potency [2] | Potency [3] | Potency [4] |
| --- | --- | --- | --- | --- |
| COCC(=O)O[C@]1(CCN(C)CCCc2nc3ccccc3[nH]2)CCc2cc(F)ccc2[C@@H]1C(C)C | inactive | inactive | – | – |
| ClC(Cl)(Br)Br | inactive | inactive | inactive | – |
| O=C(O)c1cc(-c2ccc(F)cc2F)ccc1O | inactive | inactive | inactive | – |
| CC(=O)OCC(=O)[C@@]1(OC(C)=O)[C@@H](C)C[C@H]2[C@@H]3C[C@H](F)C4=CC(=O)C=C[C@]4(C)[C@@]3(F)[C@@H](O)C[C@@]21C | inactive | inactive | inactive | – |
| CC(C)CCCCOC(=O)c1ccccc1C(=O)OCCCCC(C)C | inactive | inactive | inactive | – |
| CC(C)OC(=O)C(C)N(C(=O)c1ccccc1)c1ccc(F)c(Cl)c1 (stereo not drawn) | inactive | inactive | inactive | – |
| Cc1cccc(N(C)C)c1 | inactive | inactive | inactive | – |
| Cc1c(-c2ccccc2)oc2c(C(=O)OCCN3CCCCC3)cccc2c1=O | inactive | inactive | – | – |
| CC(C)COCC(CN(Cc1ccccc1)c1ccccc1)N1CCCC1 (stereo not drawn) | inactive | inactive | – | – |
| CCCCCCCCN(C)CCCCCCCC | inactive | inactive | inactive | – |
| CCCCCCOC(=O)CC | inactive | inactive | inactive | – |
| CCCCCCCCCCCCCCCCOS(=O)(=O)O | inactive | inactive | inactive | – |
| CC(=O)CCC1=C(C)CCCC1(C)C | inactive | inactive | inactive | – |
| CCOC(=O)COC(=O)c1cc(Oc2ccc(C(F)(F)F)cc2Cl)ccc1[N+](=O)[O-] | inactive | inactive | inactive | – |
| Nc1ccc(C(=O)OCC(O)CO)cc1 (stereo not drawn) | inactive | inactive | inactive | inactive |
